# Measured values reported in PubChem BioAssay (NCI).
# About 83,000 compounds went through this panel and 20% of them were active in at least one assay; those are over-represented in the sample as a whole.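 Method: cells in 96-well plates; compound added at one concentration; 48 h incubation; percent growth measured; values under 10 scored active.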 Unmarked numbers belong to inactive results. Active and inactive are the calls of the source.
# Columns and labels:
# Assay in all cases: NCI-60 one-dose screen, 48 h (100 = growth as untreated, 0 = no growth, -100 = all killed)
# NCI-H460 lung = conditions: 10 µM unless noted
# MALME-3M melanoma = conditions: 10 µM unless noted
# SF-295 CNS = conditions: 10 µM unless noted
# UACC-257 melanoma = conditions: 10 µM unless noted
# SNB-75 CNS = conditions: 10 µM unless noted
# U251 CNS = conditions: 10 µM unless noted
# SK-MEL-5 melanoma = conditions: 10 µM unless noted
# SK-MEL-2 melanoma = conditions: 10 µM unless noted
# SN12C renal = conditions: 10 µM unless noted
# UO-31 renal = conditions: 10 µM unless noted
# HL-60(TB) leukemia = conditions: 10 µM unless noted
# MOLT-4 leukemia = conditions: 10 µM
# SR leukemia = conditions: 10 µM
# RPMI-8226 leukemia = conditions: 10 µM unless noted
# IGROV1 ovarian = conditions: 10 µM
# BT-549 breast = conditions: 10 µM
# HCT-116 colon = conditions: 10 µM unless noted
# HCC-2998 colon = conditions: 10 µM unless noted
# K-562 leukemia = conditions: 10 µM unless noted
# RXF 393 renal = conditions: 10 µM unless noted
Compound,growth (NCI-H460 lung),growth (MALME-3M melanoma),growth (SF-295 CNS),growth (UACC-257 melanoma),growth (SNB-75 CNS),growth (U251 CNS),growth (SK-MEL-5 melanoma),growth (SK-MEL-2 melanoma),growth (SN12C renal),growth (UO-31 renal),growth (HL-60(TB) leukemia),growth (MOLT-4 leukemia),growth (SR leukemia),growth (RPMI-8226 leukemia),growth (IGROV1 ovarian),growth (BT-549 breast),growth (HCT-116 colon),growth (HCC-2998 colon),growth (K-562 leukemia),growth (RXF 393 renal)
Cc1ccc2oc(=O)c3c(c2c1)OC(N)=C(C#N)C3c1ccco1 (centres undefined),105%,99%,98%,96.6%,96.2%,109%,101%,112%,101%,77.7%,113%,107%,107%,100%,104%,98.8%,99.9%,109%,,
O=C(/C=C/c1ccccc1)N[C@@H](CO)Cc1cnc[nH]1,105%,110%,98.9%,,94.3%,101%,103%,102%,105%,98.2%,98.8%,93.8%,93.6%,98%,92.9%,103%,109%,112%,107%,118%
O=C(NCc1ccc([N+](=O)[O-])cc1)Nc1ccc(S(=O)(=O)F)cc1,95.8%,78.7%,,83%,,85.7%,79.9%,105%,85.8%,61.2%,85.1%,87.3%,79.1%,68.9%,94.8%,94.9%,82.2%,99.2%,93%,59.9%
COc1ccc(C2SCC(=O)Nc3c2c(C)nn3-c2nc3ccc(C)cc3s2)cc1O (centres undefined),15.7%,43.5%,32.4%,70.1%,,31.3%,16.6%,-1.24% (active),49.6%,28.4%,3.8% (active),18.2%,9.81% (active),38.8%,52.7%,,,54.2%,9.45% (active),50.2%
OB([O][Hg][c]1ccccc1)[O][Hg][c]1ccccc1,-21.4% (active),-88.1% (active),-32.1% (active),-98.3% (active),-56% (active),-82.4% (active),-96.7% (active),-74.9% (active),-99.6% (active),-94.1% (active),-53.3% (active),-38.8% (active),-15.2% (active),-44.4% (active),-54.3% (active),-91.5% (active),-68.4% (active),-45.5% (active),-32.5% (active),-94.3% (active)
CC(=O)N(C)C1=Nc2ccc(Cl)cc2C(c2ccccc2)=[N+]([O-])C1,111%,121%,107%,95.7%,95.9%,111%,105%,95.8%,97.2%,80.7%,135%,101%,86.1%,113%,106%,106%,99.3%,,109%,109%
O=C1c2ccccc2C(=O)N1[N+](=O)[O-],102%,89.4%,103%,101%,,93.2%,104%,104%,97.2%,85.9%,113%,108%,95.4%,101%,109%,110%,112%,87.2%,105%,103%
C=CCN1C(=O)C(CC)(CCC(C)C)C(=O)NC1=S (centres undefined),105%,96.1%,88.7%,89.5%,96.8%,97.3%,105%,117%,,86.4%,101%,96.6%,103%,95.1%,108%,106%,105%,124%,99.8%,107%
